Hits are enriched below; roughly 11% of the tested compounds scored in any of these assays.
HPGD block: blocks human HPGD enzyme activity. P15428. purified HPGD, NADH fluorescence kinetic, PGE2 substrate. Potency, µM, for inactives: top-dose activity change, negative = inhibition, hits mostly inhibitors. 4.3% of 150,000 active; further: potency means the concentration at half of the fitted maximal effect
Target sequence (P15428 whole entry, looked up): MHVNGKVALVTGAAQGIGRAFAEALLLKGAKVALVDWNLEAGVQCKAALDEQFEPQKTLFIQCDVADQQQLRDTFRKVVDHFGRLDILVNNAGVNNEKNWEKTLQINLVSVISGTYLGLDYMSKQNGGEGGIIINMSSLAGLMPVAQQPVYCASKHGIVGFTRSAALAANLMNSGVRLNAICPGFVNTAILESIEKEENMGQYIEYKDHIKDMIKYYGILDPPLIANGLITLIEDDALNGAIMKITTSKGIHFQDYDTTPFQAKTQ
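20 nM HPGD preincubated 15 min at room temperature with compound in 50 mM Tris-HCl pH 8, 0.01% Tween 20. Started with 1 mM NAD+ and 30 uM prostaglandin E2; NADH fluorescence (360/450 nm) read 5 times over 30-s intervals, last minus first.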
PNC assembly inh: perinucleolar compartment assembly inhibition | PC3M PTB-GFP, PNC prevalence imaging, 16 h; stronger effect = lower value | activity change (PNC), negative = inhibition, % at 10 µM | 3.1% of 140,000 active | AID 2417;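 active means readout at or below -70, meaning at least 70% loss of cells showing the perinucleolar compartment, a nuclear body marking cancer cells; inconclusive means readout between -30 and a set limit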;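 further: plate controls were DMSO wells for no effect and camptothecin positive control wells for full effect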
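Compounds are pinned in duplicate onto adhered PC3M cells stably expressing GFP-tagged PTB and incubated 16 h at 37 C. Cells are then fixed, nuclei stained with Hoechst, and PNC-positive cells counted.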
IMPase Li cell: IMPase inhibition in cells with lithium potentiation; CHO-M1 cells, IP1 TR-FRET (IP-One), carbachol + lithium; 0.35% of 210,000 active; Potency, µM (highest dose often 59.4 µM), inactives show top-dose activity, negative = IMPase inhibition, usual class: inhibitors; active means well fitted curve in the direction sought with a large enough effect; inconclusive means small, poorly fitted or top-dose-only effect, or another doubt; inactive means no such curve, though single readings can be large; an effect the other way counts as inactive or inconclusive;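 further: IP1 builds up when IMPase is blocked and the TR-FRET signal falls; potency means the concentration at half of the fitted maximal effect; plate controls were basal vehicle for no effect and high inhibitor control for full effect; nearly all actives have a fitted effect of over 50% in size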
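Lithium-sensitised IP1 accumulation assay; M1-expressing CHO cells treated 30 min at 37C with compound. Competitive antibody detection by time-resolved FRET followed a 10 min room-temperature lysis step.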
ALDH1A1 inh: blocks purified human ALDH1A1 activity. P00352. Purified ALDH1A1, NADH fluorescence, propionaldehyde substrate. Potency, µM (doses to about 75.3 µM), for inactives: top-dose activity, negative = inhibition, usual class: inhibitors. 7.3% of 220,000 active;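 further: potency means the concentration at half of the fitted maximal effect; plate controls were no enzyme wells and a reference inhibitor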
Target sequence (P00352 whole entry, looked up): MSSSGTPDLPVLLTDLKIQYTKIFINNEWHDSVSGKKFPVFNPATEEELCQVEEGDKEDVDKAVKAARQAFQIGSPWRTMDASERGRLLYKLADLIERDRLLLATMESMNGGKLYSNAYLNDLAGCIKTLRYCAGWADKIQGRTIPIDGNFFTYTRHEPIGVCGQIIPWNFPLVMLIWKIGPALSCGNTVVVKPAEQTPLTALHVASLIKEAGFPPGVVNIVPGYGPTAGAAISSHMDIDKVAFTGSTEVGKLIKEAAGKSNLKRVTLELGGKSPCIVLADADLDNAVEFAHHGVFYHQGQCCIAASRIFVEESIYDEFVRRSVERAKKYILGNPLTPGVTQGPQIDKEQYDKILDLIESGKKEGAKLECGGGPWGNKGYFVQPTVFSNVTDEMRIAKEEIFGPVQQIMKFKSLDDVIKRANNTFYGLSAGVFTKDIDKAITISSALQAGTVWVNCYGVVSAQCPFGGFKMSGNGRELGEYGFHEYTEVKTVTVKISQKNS
ALOX12 inhib: inhibitors of human 12-lipoxygenase (ALOX12) | P18054 | purified 12-hLO, xylenol orange hydroperoxide absorbance | Potency, µM (series often up to 57.1 µM), inactives show top-dose activity change, negative = inhibition, hits mostly inhibitors | 0.12% of 150,000 active | AID 1452; active means well fitted curve in the direction sought with a large enough effect; inconclusive means small, poorly fitted or top-dose-only effect, or another doubt; inactive means no such curve, though single readings can be large; an effect the other way counts as inactive or inconclusive; further: potency means the concentration at half of the fitted maximal effect; nearly all actives have a fitted effect of over 55% in size
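Hydroperoxide formation by human 12-lipoxygenase from 40 uM arachidonic acid was followed colorimetrically via ferric-xylenol orange complex, using the 573/405 nm absorbance ratio. Enzyme concentration was 150 nM, with 30 min reaction at room temperature.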
IMPase cell inh: IMPase inhibition in cells; P97697; CHO-M1 cells, IP1 accumulation, HTRF TR-FRET ratio; inhibition (IP1 accumulation), % at 46.1 µM; 120,000 tested, under 10 active; AID 901; active means well fitted curve in the direction sought with a large enough effect in the signal ratio, not every such curve was filed as active; inconclusive means small, poorly fitted or top-dose-only effect, or a change in a side signal; inactive means no such curve, though single readings can be large or run the other way; the % refers to the signal ratio;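 further: cells stimulated with carbachol in lithium chloride buffer; plate controls were DMSO basal wells for no effect and reference inhibitor wells for full effect; higher means more IMPase inhibition seen as more IP1 and lower FRET ratio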
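CHO-M1 cells (CHO stably expressing M1 receptor), compound up to 46 uM final, stimulated with carbachol (50 uM as added) in buffer with 50mM LiCl, pH 7.4, 30 min at 37C. Cytosolic IP1 read by TR-FRET; AC50 from Hill fits.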
An asterisk follows results filed as active; ? = inconclusive; · = not tested or not shown; [ ] = dose if it differs, or a comment. Unless noted, the call rests on the fitted dose curve; in most records, active means well fitted inhibition curve with a large enough effect (not every such curve was filed as active); inconclusive means small, poorly fitted or top-dose-only effect, or another doubt; inactive means no such curve, though single readings can be large or run the other way. Unless noted, on the % scale 0 is the no-effect control and ±100 the full control effect.

SMILES	HPGD block	PNC assembly inh	IMPase Li cell	ALDH1A1 inh	ALOX12 inhib	IMPase cell inh
Cc1ccnc(SCc2cc(=O)c(OC(=O)c3ccco3)co2)n1	-4.9%	41.9	-0.5%	6.4%	3.4%	-2.9
COc1ccc(-c2n[nH]c(=S)n2/N=C/C=C/c2ccccc2OC)cc1	1.26µM*	49.7	3.7%	1.1%	3.4%	8.0
CC(C)(C)C(=O)n1nc(-c2ccccc2)oc1=O	?	-109.0*	-5.1%	-7.6%	0.6%	·
O=S(=O)(c1ccccc1)N1CCN(C(=S)NCc2ccccc2)CC1	·	·	-5.3%	?	·	·
CCOC(=O)c1c(NC(=O)/C=C/C(=O)O)sc(C)c1-c1ccc(C(C)(C)C)cc1	·	·	11.2%	28.2µM*	·	·
Cc1sc(-n2c(C)ccc2C)c(C#N)c1C	17.8µM*	16.8	-2.6%[38.3 µM]	22.4µM*	-4.8%	5.9
O=C(CSc1nc2ccc(Cl)cc2[nH]1)c1ccc2c(c1)OCO2	-15.9%	?	5.3%[38.3 µM]	17.8µM*	-23.9%	12.5
C=C(C)CC1(NC(C)c2ccccc2)CCCCC1 (stereo unspecified)	0.6%	-108.7*	3.1%	7.4%	-0.9%	·
Cc1cc(C=C2C(=O)c3ccccc3C2=O)c(C)n1-c1ccc(Cl)cc1	-10.3%	19.6	4.9%	2.24µM*	5.8%	8.3
Cc1ccc2c(c1)nnn2C1CCN(C(=O)C23CC4CC(CC(C4)C2)C3)CC1	4.6%	?	19.7%	17.8µM*	1.7%	11.4
COc1ccc(NC(=O)N2CCCC2)cc1OC	-10.9%	-108.8*	1.9%[38.3 µM]	3.5%	-4.0%	5.1
CCCOc1ccc(-c2nn(-c3ccccc3)cc2C2NC(=O)NC(C)=C2C(=O)OC(C)C)cc1 (stereo unspecified)	·	·	·	·	·	6.7
CN1C2CCC1/C(=C/c1cccn1C)C(=O)/C2=C\c1cccn1C	28.2µM*	17.0	2.8%	4.1%	0.6%	·
CCn1c2ccccc2c2cc(/C=N/O)ccc21	·	·	-6.8%	-1.0%	·	·
O=C(NCC1CCCO1)c1cccc(N2CCCC2=O)c1 (stereo unspecified)	-19.1%	-2.3	6.9%[38.3 µM]	4.0%	6.1%	0.1
CC(=O)Oc1ccc(N2C(=O)CC(N3CCOCC3)C2=O)cc1 (stereo unspecified)	-5.0%	-0.8	-21.0%[38.3 µM]	31.6µM*	0.3%	-5.2
CCOc1cc(CNc2ccc3c(c2)OCCO3)cc(Br)c1OCC	-18.1%	-83.2*	19.5%[38.3 µM]	?	-15.9%	1.8
O=C1/C(=C/c2ccccc2)[C@@H](NC2CCCCC2)c2ccccc21	-20.5%	·	31.6%	-13.0%[13.5 µM]	-9.0%[11.4 µM]	·
CCn1c2ccccc2c2nnc(SCC(=O)NCCOC)nc21	15.8µM*	15.5	6.3%[38.3 µM]	-3.1%	-1.9%	7.2
c1ccc2nc3c(nc2c1)sc1nc2ccccc2n13	-20.7%	-14.0	13.7%[38.3 µM]	9.3%	1.1%	-0.1
O=C(CNC(=S)NC(=O)c1ccccc1Br)c1ccccc1	·	·	-17.4%	17.8µM*	·	·
Cc1ccccc1NC(=O)Cn1c(NCC(C)O)nc2ccccc21 (stereo unspecified)	-14.3%	-23.5	-5.4%	9.0%	-1.2%	-2.5
CSc1ccc(-c2nc3c(C)cccn3c2Nc2ccc3c(c2)OCCO3)cc1	·	·	·	·	·	5.5
COc1cccc(/C=N/Nc2ncnc3scc(-c4ccccc4)c23)c1OC	17.8µM*	12.3	15.7%[38.3 µM]	?	-1.5%	1.0
CCCOC(=O)CCCCCCCCC(O)CN1CCCCC1 (stereo unspecified)	·	·	45.3%	17.8µM*	·	·
SMILES	HPGD block	PNC assembly inh	IMPase Li cell	ALDH1A1 inh	ALOX12 inhib	IMPase cell inh
Cc1ccc(N2C(=O)C(CC(=O)Nc3cccc(F)c3)N(C3CC3)C2=O)cc1 (stereo unspecified)	·	·	3.1%	20µM*	·	·
CCC(=O)Nc1cccc(NC(=O)CSc2nnnn2Cc2ccccc2)c1	-13.2%	6.6	-0.9%[38.3 µM]	20µM*	-1.8%	2.0
CCCCC1=CC2=C(c3ccco3)C(=O)C(C)(OC(=O)c3cccs3)C(=O)C2=CO1 (stereo unspecified)	-21.4%	·	24.5%	-4.4%	-15.1%	·
COc1ccnc(CSC(N)=Nc2ccccc2OC)c1	-7.8%	-81.2*	33.3%	25.1µM*	-0.7%	-3.9
CC1=NN(c2ccc(Br)cc2)C(=O)/C1=C/c1cccs1	14.1µM*	?	6.6%[38.3 µM]	2.24µM*	-19.2%	4.6
CCCCOc1ccc(C(=O)CCN2CCOCC2)cc1	·	·	3.8%	0.282µM*	·	·
O=C(Nc1ccccc1)N1CC2(CCN(C(=O)c3ccco3)CC2)C1	-8.9%	·	1.9%	2.4%	0.5%	·
O=C(COc1cccc2ccccc12)N/N=C/c1ccc(Sc2nc3ccccc3s2)o1	28.2µM*	-11.0	21.3%[38.3 µM]	?	6.9%	2.3
S=C(NCc1cccs1)Nc1ccccc1Cl	14.1µM*	-15.0	-1.4%	-2.1%	-1.8%	·
Cc1ccccc1-n1nnnc1SCC(C)C	·	·	11.1%	1.12µM*	·	·
S=c1[nH]nc(-c2ccccc2)n1/N=C/c1cccs1	17.8µM*	-2.3	10.3%	25.1µM*	-2.9%	-7.9
CCOC(=O)c1cccc(S(=O)(=O)N2CCOCC2)c1	·	·	-5.5%	-0.7%	·	·
O=C(/C=C/Nc1ccc(F)c(Cl)c1)c1ccco1	-23.8%	?	15.1%[38.3 µM]	28.2µM*	-14.2%	3.7
CCOCC(=O)Nc1nnc(C2CCCCC2)s1	-25.3%	6.2	1.2%[38.3 µM]	18.9µM*	1.5%	-0.9
O=C(CSc1oc(-c2ccco2)nc1S(=O)(=O)c1ccccc1)NCC1CCCO1 (stereo unspecified)	-15.2%	-14.7	1.5%	-14.6%	-1.7%	8.6
CCOC(=O)Nc1ccc2c(CN3C(=O)NC(CC)(CC)C3=O)cc(=O)oc2c1	?	1.8	?	?	-0.8%	-1.5
CCC(C)n1c(=N)c(C(=O)NC2CCCCC2)cc2c(=O)n3ccccc3nc21 (stereo unspecified)	·	·	·	·	·	-3.8
CCCOc1cccc(C2c3c(oc4ccccc4c3=O)C(=O)N2c2nncs2)c1 (stereo unspecified)	·	·	·	·	·	-6.5
O=C(CCNS(=O)(=O)c1ccc(Br)cc1)NC1CCCCC1	·	·	-9.1%	-2.6%	·	·
CCN(CC)CCn1c(-c2ccccc2)nc2c(NCCOC)nc(C)nc21	?	·	3.1%	?	-1.9%	·
Nn1c(-c2ccco2)n[nH]c1=S	-20.4%	-24.5	6.5%[38.3 µM]	-11.0%	-2.2%	1.9
CCCCCn1c(=N)c(S(=O)(=O)c2ccccc2)cc2c(=O)n3cccc(C)c3nc21	·	·	·	·	·	5.5
COCC(=O)N1CCC2(CCCN(C(=O)Nc3cccc(C#N)c3)C2)CC1	-4.6%	·	-1.7%	-0.6%	-0.9%	·
CCCNC(=O)c1nnsc1S(=O)c1ccc(Cl)cc1 (stereo unspecified)	·	·	16.1%	11.2µM*	·	·
